Compound activity as filed in PubChem BioAssay.
mHTT CaM bind = mutant huntingtin-calmodulin interaction inhibitors – biochemical, AlphaScreen, primary screen; 3.6% of 190,000 active; AlphaScreen His-mHTT/GST-CaM binding, luminescence; inhibition, % at 15 µM; P42858; AID 1671202, 2021;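 note: 0% = both proteins with DMSO and 100% = one protein alone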
Pf apPOL inh = Pf-apPOL inhibitors, biochemical, fluorescence; Plasmodium falciparum apicoplast DNA polymerase (apPOL); Recombinant Pf-apPOL, molecular beacon fluorescence, 1.5 h; inhibition, % at 10 µM; 0.25% of 210,000 active; AID 1794808, 2022
The depositor's hits bear a star; / = not tested or not shown; ! = not confirmed by another sample. Compounds with a hit are over-represented: about 3.5% of the library has one in this group of screens. Cut-off read from the data, not from the text of the source: active = inhibition above about 50%; inactive = the rest.

SMILES	mHTT CaM bind	Pf apPOL inh
CCn1nc(C(=O)Nc2cccc(NS(C)(=O)=O)c2)cc1C	-13.2	-3.7
O=c1[nH]c2ccc(S(=O)(=O)Nc3ccc(Cl)cc3Cl)cc2s1	3.0	-4.4
COc1ccc2c(C)nc(Nc3nc4ccccc4c(=O)[nH]3)nc2c1	1.0	-3.6
Cc1cccc(C(C)C)c1NC(=O)c1ccc(F)cc1	-1.4	-1.8
CCOC(=O)CCC(=O)Nc1c(C)nc2sccn2c1=O	-24.7	-6.8
CC(=O)N1CCc2c(sc(NC(=O)c3sc4ccccc4c3Cl)c2C#N)C1	61.2*	-22.7
CCOC(=O)N1CCC2(CC1)N=C(c1cc(Cl)ccc1O)CC(c1ccccc1O)N2 (centres undefined)	100.3*	-2.4
COc1cc(C(C[N+](=O)[O-])c2c(C)[nH]c3ccccc23)ccc1O (centres undefined)	61.0*	1.4
COc1ccc(C(=S)NN)cc1	58.2*	/
N=c1oc2ccccc2cc1C(=O)Nc1cccc(C(F)(F)F)c1	-3.0	-3.2
CNc1ncnc2c1C(c1cccc([N+](=O)[O-])c1)c1c(NC)ncnc1O2	13.0	75.4*
COc1ccc(Cl)cc1NC(=O)N1CCC(c2nc(C(=O)N3CCCC3)c(C)o2)CC1	0.1	1.0
O=C(O)c1ccccc1C(=O)c1ccc(N2CCCCC2)c([N+](=O)[O-])c1	3.3	-10.4
Cc1cccc(-n2nc3c(c2NC(=O)C2CCCC2)CS(=O)C3)c1C (centres undefined)	-3.0	-2.3
OC(COCC12CC3CC(CC(C3)C1)C2)CN1CCN(c2cccc(Cl)c2)CC1 (centres undefined)	98.7*	-2.6
CC(C)CC(C(=O)Nc1cccc(C(F)(F)F)c1)N1C(=O)c2ccccc2C1=O (centres undefined)	57.0*	-0.6
CCOc1cc(/C=C(\C#N)c2nc3ccccc3s2)ccc1O	56.0*	-4.6
CCOc1cc(/C=C2\SC(=N)N(c3nonc3N)C2=O)ccc1O	16.0	51.8*
Cc1cccc(OCC(=O)Nc2ccc(Nc3ccccc3)cc2)c1	73.5*	1.1
O=C(NCc1ccccc1C(F)(F)F)c1ccc(-c2cncnc2)nc1	0.3	-0.2
CC(C)C(N)C(=O)N1CCN(C(=O)c2ccccc2)C(C)C1 (centres undefined)	-4.4	-4.0
CC1(C)CC2CC(C)(CN2C(=O)c2ccc3nc(N4C(=O)CCC4=O)sc3c2)C1 (centres undefined)	19.3	0.3
CCCn1cc2c3c(cccc31)CN(C(=O)COc1ccc(F)cc1)CC2	54.8*	-3.0
FC(F)(F)c1cc(-c2ccccc2)nc(NCc2cccs2)n1	-272.0	5.8
CCCc1cc(=O)n2[nH]c(C)c(-c3ccccc3)c2n1	4.9	1.2
SMILES	mHTT CaM bind	Pf apPOL inh
COc1cccc(-c2nc(=S)c3c([nH]2)Oc2c(cccc2OC)C3)c1O	52.9*	43.2
Cc1ccsc1C(=O)N1CCC(n2nc(-c3ccsc3)ccc2=O)CC1	96.2*	2.4
CCC[C@H]1[C@@H](OC(=O)NCc2ccc(C(F)(F)F)cc2)CC[C@@]23CCCN2C(=O)CCC[C@@H]13	78.5*	-19.0
COc1ccc(C(=O)c2ccc(N3CCN(C)CC3)c([N+](=O)[O-])c2)cc1	17.4	-9.5
CN(C)S(=O)(=O)c1ccc(C(=O)Nc2nc(-c3cccs3)cs2)cc1	13.2	-6.2
OC[C@@H]1[C@@H](c2ccccc2)C(c2cccc(Cl)c2)=NN1c1ccccc1	59.4*	-6.4
CCC(Sc1nc2ccccc2o1)C(=O)Nc1ccc(Cl)cn1 (centres undefined)	-15.6	-2.1
Cc1ccc(C)c(NC(=O)CN2CCc3ccccc3C2C(=O)N2CCC(C)CC2)c1 (centres undefined)	12.1	-6.2
CCCCC(=O)Oc1cc(C)[nH]c(=O)c1[N+](=O)[O-]	-4.2	2.5
CN1C(=CC=Cc2cc[n+](CCO)c3ccccc23)Sc2ccccc21	95.2*	78.0*
CCN1c2cc(C)ccc2-n2cccc2C12CCN(C(=O)NC1CCCC1)CC2	71.7*	-6.3
COc1ccc(CNC(=O)c2noc3c2CC(C)CC3)cc1 (centres undefined)	-6.4	1.7
COc1ccc(C2CC(c3cc(Cl)ccc3O)=NN2)cc1OC (centres undefined)	74.2*	-3.1
Cc1cc(C)nc(SCc2nc3ccccc3nc2C)n1	-7.8	/
O=C1c2ccccc2-c2onc3c(Br)cc(O)c1c23	58.0*	-3.4
Cc1ccccc1COc1ccc2c(c1)OC(=Cc1ccncc1)C2=O	12.5	-1.2
COc1ccc(C2C=C(c3cccs3)Nc3ncnn32)cc1OC (centres undefined)	6.0	-2.6
COc1ccc(-c2ncc(NC(=O)C(C)C)cn2)cc1	-3.0	-0.2
Cc1cccc(NC(=O)NCC(c2cccs2)N2CCOCC2)c1 (centres undefined)	-16.6	-3.7
Nc1ccc(C(=O)Nc2ccc(-c3nc4ccc(NC(=O)c5ccc(N)cc5)cc4[nH]3)cc2)cc1	52.2*	-27.1
COc1cccc(NCc2ccc([N+](=O)[O-])s2)c1	48.4	-2.6
CN1C(=O)c2cc(NS(=O)(=O)Cc3ccccc3F)ccc2Oc2ccccc21	-11.9	-9.6
COc1ccc(-c2nnc(N3CCC(C(=O)N4CCN(C)CC4)CC3)o2)cc1	9.1	-6.4
CC(C)(C)OC(=O)COc1ccc2oc(=O)cc(-c3cc4ccccc4o3)c2c1	-21.7	-2.3
Cc1ccc(C)c(N2CCN(Cc3cc4c(cc3[N+](=O)[O-])OCO4)CC2)c1	32.1	-6.6
SMILES	mHTT CaM bind	Pf apPOL inh
CC1CN(C2=NC(=O)/C(=C/c3cn[nH]c3-c3ccccc3)S2)CC(C)O1 (centres undefined)	3.0	65.7*
CNc1nc(C)c([N+](=O)[O-])c(Nc2ccc(OC)cc2)n1	6.0	-4.4
COc1ccc(Cl)cc1C(=O)N1CCN(c2ccccc2F)CC1	-1.0	-11.1
COc1cc(OC)c(OC)cc1/C=C1\N=C(c2ccc([N+](=O)[O-])cc2)OC1=O	-3.0	1.5
Cc1cnc(-n2nnc(C(=O)NCc3ccccc3OC(F)(F)F)c2C)s1	-11.6	-7.7
N#CC1=C(N)SC(N)=C(C#N)C1c1ccncc1	2.5	/
CCC(=O)Nc1ccc(NC(=O)COc2ccc(C)c(C)c2)cc1	-5.4	-9.2
CCc1ccc(C2=CC(c3ccc(OC)c(OC)c3OC)n3ncnc3N2)cc1 (centres undefined)	35.0	-2.8
COc1ccc(S(=O)(=O)NCc2ccc(S(N)(=O)=O)cc2)cc1	-2.1	-5.2
CC(=O)c1ccc(N2CCN(C(=O)C3CN(C(=O)COc4ccccc4F)C3)CC2)cc1	14.3	-6.7
O=S(=O)(NCC1(c2ccccc2)CCOCC1)c1cccc(C(F)(F)F)c1	-14.4	-1.6
COc1cccc(C2CC(=O)C3=C(C2)Nc2ccccc2NC3c2ccc(C)s2)c1 (centres undefined)	28.0	-6.1
NC(=O)Cn1nc2c3c(cccc3c1=O)-c1ccccc1-2	1.0	60.8*!
O=C(Nc1cccc(Br)c1)N1CCc2nc(-c3ccccc3)ncc2C1	-1.9	-2.4
